The record followed here is PubChem BioAssay.

Unmarked numbers belong to inactive results. No rule for the calls is given here. Non-standard residues stand in square brackets, D forms with d. Residues, ends and D or L forms follow the SMILES beside them. Groups on a side chain read outwards from the residue. *: point of attachment. X2 = CCC(C)C(N)C1=NC(C(=O)*)CS1; Orn = NCCC[CH](N)C(=O)O

In assay [1] the test system is Aerobactin synthetase IucA (Klebsiella pneumoniae hvKP1). Briefly: IucA enzyme inhibition, primary screen, biochemical, Spectrum library (AID 1346200).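 Also: 100% = wells without compound and 0% = wells lacking enzyme.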 As to conditions: malachite green pyrophosphate, A620, at 8 µM, stronger effect = lower value.
The subject of assay [2] is Aerobactin synthetase IucA (Klebsiella pneumoniae, hypervirulent). Nature of the assay: biochemical IucA inhibition screen of LOPAC library by absorbance (AID 1346212).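 Also: 100% = no compound wells and 0% = no enzyme wells.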 The following applies: IucA enzyme assay, absorbance (OD) readout; stronger effect = lower value;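 tested at 8 µM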.

`CC(=O)Oc1ccc(O)cc1`: in assay [1], the activity remaining was 122%.
`CC1=C2[C@@H](CC1)[C@@H](C)CC[C@@H]2/C=C(\C)C(=O)O`: in assay [1], the activity remaining is 113%.
Take `C[C@@H]1O[C@@H](O[C@H]2[C@@H](Oc3cc(O)c4c(c3)O[C@H](c3ccc(O)cc3)CC4=O)O[C@H](CO)[C@@H](O)[C@@H]2O)[C@H](O)[C@H](O)[C@H]1O`: the activity remaining in assay [1] is 117%.
On to `C/C=C/c1ccc(OC)cc1`, for which, in assay [1], the activity remaining is 98.6%.
Same read-out and setting: then `CC(C)c1c(O)c(-c2cc3c(c(C(C)C)c2O)CCC2C(C)(C)CCC[C@]32C)cc2c1CCC1C(C)(C)CCC[C@]21C` (stereo partly specified), with 102%; and `CCCc1nc(C(C)(C)O)c(C(=O)OCc2oc(=O)oc2C)n1Cc1ccc(-c2ccccc2-c2nn[nH]n2)cc1`, with 121%.
Consider `CN(C(=O)CN(CCO)CC(=O)N(C)C(C)(C)Cc1ccccc1)C(C)(C)Cc1ccccc1`, for which the activity remaining in assay [1] was 101%.
On to `CC(=O)O[C@]1(C(C)=O)CCC2C3C=C(Cl)C4=CC(=O)CC[C@]4(C)C3CC[C@@]21C` (stereo partly specified), for which, in assay [1], the activity remaining was 130%.
Regarding `OC[C@H]1O[C@@H](O[C@H]2[C@H](O)[C@@H](O)[C@@H](O)O[C@@H]2CO)[C@H](O)[C@@H](O)[C@@H]1O`, the activity remaining in assay [1] is 107%.
Regarding `CC(=O)O[C@@H]1CC2C(C)(C)C(=O)CC[C@]2(C)C2CC[C@@]3(C)[C@H](c4ccoc4)OC(=O)C4OC43[C@@]21C` (stereo partly specified), in assay [1], the activity remaining is 110%.
As to `Cc1c(Cl)cccc1Nc1ccccc1C(=O)O`, the activity remaining in assay [1] is 82.9%.
The same measure, in the same setting: in the case of `Cc1cc(=O)c2c(O)c(C)c(O)cc2o1` it was 108%; in that of `C/C=C/CC(C)C(O)C1C(=O)NC(CC)C(=O)N(C)CC(=O)N(C)C(CC(C)C)C(=O)NC(C(C)C)C(=O)N(C)C(CC(C)C)C(=O)NC(C)C(=O)NC(C)C(=O)N(C)C(CC(C)C)C(=O)N(C)C(CC(C)C)C(=O)N(C)C(C(C)C)C(=O)N1C` (stereo unspecified), 113%; in that of `COc1cc(-c2coc3cc(OCc4ccccc4)c(OC)c(O)c3c2=O)cc(O)c1OC`, 122%.
Regarding `Cc1c(C(N)=O)cc([N+](=O)[O-])cc1[N+](=O)[O-]`, in assay [1], the activity remaining is 106%.
Take `COC(=O)/C(=C1\OC(=O)C(c2ccccc2)C1=O)c1ccccc1` (stereo unspecified): the activity remaining in assay [1] was 106%.
Take `CCC(C)C(N)C1=NC(C(=O)NC(CC(C)C)C(=O)NC(CCC(=O)O)C(=O)NC(C(=O)NCCCCC2NC(=O)C(CC(N)=O)NC(=O)C(CC(=O)O)NC(=O)C(Cc3cnc[nH]3)NC(=O)C(Cc3ccccc3)NC(=O)C(C(C)CC)NC(=O)C(CCCN)NC2=O)C(C)CC)CS1` (stereo not drawn) (cyclo(DNK([Ile-Glu-Leu-X2])[Orn]IFH); configuration not given here): the activity remaining in assay [1] was 123%.
Take `COC1C=CC23c4cc5c(cc4CN(C[C@H]2O)[C@@H]3C1)OCO5` (stereo partly specified): in assay [1], the activity remaining was 110%.
`Nc1ccc(N=Nc2ccccc2)c(N)n1`: the activity remaining in assay [1] is 112%.
Same read-out and setting: then `CN1C(C)(C)CCCC1(C)C`, with 82.7%; and `CCC(c1ccc(O)cc1)C(CC)c1ccc(O)cc1` (stereo unspecified), with 121%.
As for `COc1cc([C@H]2Oc3cc([C@H]4Oc5cc(O)cc(O)c5C(=O)[C@@H]4O)ccc3O[C@@H]2CO)ccc1O`, in assay [1], the activity remaining was 122%.
For `CC1=C(/C=C/C(C)=C/C=C/C(C)=C/C=C/C=C(C)/C=C/C=C(C)/C=C/C(=O)[C@]2(C)C[C@@H](O)CC2(C)C)C(C)(C)C[C@H](O)C1`, in assay [1], the activity remaining was 108%.
For the molecule `CC(=O)O[C@@H]1CC2C(C)(C)[C@@H](O)CC[C@]2(C)C2CC[C@@]3(C)[C@H](c4ccoc4)OC(=O)[C@H]4O[C@]43[C@@]21C` (stereo partly specified), in assay [1], the activity remaining is 124%.
As for `O=C(O)CN(CC(=O)O)Cc1cc2c(-c3ccccc3C(=O)O)c3cc(CN(CC(=O)O)CC(=O)O)c(=O)cc-3oc2cc1O`, the activity remaining in assay [1] is 113%.
On to `CC(=O)N1CCCC1C(=O)O` (stereo unspecified), for which, in assay [1], the activity remaining was 106%.
On to `Cc1onc(-c2ccccc2)c1C(=O)NC1C(=O)N2[C@@H]1SC(C)(C)[C@@H]2C(=O)O` (stereo partly specified), for which, in assay [1], the activity remaining was 106%.
`CC(=O)O[C@H]1CC[C@]2(C)C3CC[C@@]4(C)C(CC5O[C@@]6(CCC(C)CO6)[C@@H](C)C54)C3CC[C@@H]2C1` (stereo partly specified): in assay [1], the activity remaining was 84.2%.
Consider `O=C1CC[C@]23/C=C/C(=O)NCCCCNCCCNC(=O)/C=C/c4ccc(c2c4)O[C@@H]3C1`, for which the activity remaining in assay [1] is 117%.
As to `C=CCS(=O)C[C@H](N)C(=O)O` (stereo partly specified), the activity remaining in assay [1] is 125%.
Still for that read-out and setting: then `CCCN(CCC)S(=O)(=O)c1ccc(C(=O)O)cc1`, with 93.6%; and `C=CCSC[C@@H](N)C(=O)O`, with 98.6%.
Take `C/C=C(/C(=C/C)c1ccc(O)cc1)c1ccc(O)cc1`: the activity remaining in assay [1] is 115%.
Consider `CCCCCC(=O)O[C@]1(C(C)=O)CCC2C3CCC4=CC(=O)CC[C@]4(C)C3CC[C@@]21C` (stereo partly specified), for which the activity remaining in assay [1] was 109%.
The same measure, in the same setting: then `O=c1c(O)c(-c2ccccc2)oc2ccc3occc3c12`, with 104%.
Regarding `CCCc1cc(OC)c2c(c1)OCO2`, the activity remaining in assay [1] was 106%.
On to `C[C@]12CCC3c4ccc(O)cc4CCC3C1CCC2=O` (stereo partly specified), for which, in assay [1], the activity remaining was 103%.
Same read-out and setting: then `CC1(C)O[C@@H]2CC3C4CCC5=CC(=O)C=C[C@]5(C)[C@@]4(F)[C@@H](O)C[C@]3(C)[C@]2(C(=O)CO)O1` (stereo partly specified), with 116%; and `CCCC(=O)Nc1ccc(OCC(O)CNC(C)C)c(C(C)=O)c1` (stereo unspecified), with 120%.
A word on the remaining activity: it is the signal under treatment as a percentage of the control signal. For the molecule `CC(C)OC(=O)C(C)(C)Oc1ccc(C(=O)c2ccc(Cl)cc2)cc1`, in assay [1], the activity remaining was 94.1%. Also, the remaining activity in assay [2] was 108%.
In the case of `CNC[C@H](O)c1cccc(O)c1`, the activity remaining in assay [1] is 103%. The remaining activity in assay [2] was 112%.
In the case of `CN1CCN(CC(=O)N2c3ccccc3C(=O)Nc3cccnc32)CC1`, the activity remaining in assay [1] was 117%. Besides, the remaining activity in assay [2] was 94.6%.
`C=CCc1ccccc1OCC(O)CNC(C)C` (stereo unspecified): in assay [1], the activity remaining was 110%. For the same molecule, the remaining activity in assay [2] is 91.4%.
Take `CCCCNc1cc(C(=O)O)cc(S(N)(=O)=O)c1Oc1ccccc1`: the activity remaining in assay [1] was 115%. Besides, the remaining activity in assay [2] was 109%.
On to `N=C(N)c1ccc(OCCCCCOc2ccc(C(=N)N)cc2)cc1`, for which, in assay [1], the activity remaining is 98.2%. Also, the remaining activity in assay [2] was 122%.
Regarding `OCCN1CCN(CCCN2c3ccccc3Sc3ccc(C(F)(F)F)cc32)CC1`, in assay [1], the activity remaining is 125%. The remaining activity in assay [2] is 93.9%.
`CNCCC=C1c2ccccc2CCc2ccccc21`: in assay [1], the activity remaining was 122%. Also, the remaining activity in assay [2] was 113%.
In the case of `CCn1nc(C(=O)O)c(=O)c2cc3c(cc21)OCO3`, the activity remaining in assay [1] is 112%. Moreover, the remaining activity in assay [2] is 111%.
The like results for `C[C@](N)(Cc1ccc(O)cc1)C(=O)O` were, in that order, 120% and 110%.
With `Cn1cnc([N+](=O)[O-])c1Sc1ncnc2nc[nH]c12`, the activity remaining in assay [1] was 113%. The remaining activity in assay [2] is 121%.
For `O=C(O)C1=CC(=C(c2ccc(O)c(C(=O)O)c2)c2ccc(O)c(C(=O)O)c2)C=CC1=O`, in that order: 101% and 103%.
In the case of `CCCCc1oc2ccccc2c1C(=O)c1cc(I)c(OCCN(CC)CC)c(I)c1`, the activity remaining in assay [1] was 123%. In addition, in assay [2], the remaining activity was 101%.
Turning to `CN(C)CCCN1c2ccccc2Sc2ccc(C(F)(F)F)cc21`, the activity remaining in assay [1] was 108%. In addition, the remaining activity in assay [2] is 97%.
In the case of `O=C1CCc2cc(OCCCCc3nnnn3C3CCCCC3)ccc2N1`, the activity remaining in assay [1] was 117%. The remaining activity in assay [2] was 113%.
On to `O=C(/C=C/c1ccc(O)cc1)c1ccc(O)cc1O`, for which, in assay [1], the activity remaining was 98.7%. For the same molecule, the remaining activity in assay [2] was 93.6%.
In the case of `NCCSSCCN`, in assay [1], the activity remaining was 116%. The remaining activity in assay [2] is 117%.
As to `Cc1cnc(NC(=O)C2=C(O)c3ccccc3S(=O)(=O)N2C)s1`, in assay [1], the activity remaining is 118%. Also, the remaining activity in assay [2] was 120%.
Regarding `COc1ccccc1OCC(O)CN1CCN(CC(=O)Nc2c(C)cccc2C)CC1` (stereo unspecified), the activity remaining in assay [1] was 122%. The remaining activity in assay [2] is 97.8%.
The like results for `CN1CCN(C2=Nc3cc(Cl)ccc3Nc3ccccc32)CC1` were, in that order, 120% and 127%.
Take `COC(=O)C1=C(C)NC(C)=C(C(=O)OC)C1c1ccccc1[N+](=O)[O-]`: the activity remaining in assay [1] is 100%. In addition, in assay [2], the remaining activity is 115%.
Consider `CN(C)CCN(Cc1cccs1)c1ccccn1`, for which the activity remaining in assay [1] is 120%. The remaining activity in assay [2] was 93%.
For the molecule `C[C@H](CS)C(=O)N1CCC[C@H]1C(=O)O`, in assay [1], the activity remaining was 99.1%. In addition, the remaining activity in assay [2] is 99.3%.
In the case of `COC(=O)[C@H]1[C@H]2C[C@@H]3c4[nH]c5cc(OC)ccc5c4CCN3C[C@H]2C[C@@H](OC(=O)c2cc(OC)c(OC)c(OC)c2)[C@@H]1OC`, the activity remaining in assay [1] was 109%. Also, in assay [2], the remaining activity was 102%.
As for `CCSC(=N)N`, the activity remaining in assay [1] was 103%. Further, the remaining activity in assay [2] is 93.6%.
As for `NCCCC(=O)O`, the activity remaining in assay [1] was 119%. Further, in assay [2], the remaining activity was 123%.
`O=C(O)c1cc(=O)c2ccc(Cl)cc2[nH]1`: the activity remaining in assay [1] is 94.8%. Further, the remaining activity in assay [2] is 85.9%.
For the molecule `O=C(C1CCCCC1)N1CC(=O)N2CCc3ccccc3C2C1` (stereo unspecified), the activity remaining in assay [1] was 123%. For the same molecule, the remaining activity in assay [2] is 104%.
The like results for `CCCC(CCC)C(=O)O` were, in that order, 108% and 110%.
On to `Nc1ccc(S(=O)(=O)Nc2ccnn2-c2ccccc2)cc1`, for which the activity remaining in assay [1] was 117%. The remaining activity in assay [2] was 99.3%.
With `NCCCCN`, in assay [1], the activity remaining is 91.8%. Besides, the remaining activity in assay [2] is 94.5%.
